# The whole screen tested about 63,000 compounds, of which about 1,100 (1.7%) were called active. Shown is part of a subset that was picked to be rich in actives. Results with a measured potency or affinity are listed apart. Values without a mark were called inactive.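 Rule for the calls: active = compounds whose percent cytotoxicity in the single-dose primary screen, scaled between solvent and toxic-drug controls, exceeds 50; inactive = the rest.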
# Experiment: viability loss of HPDE-C7K cells – cell-based, fluorescence, HTS, primary screen (AID 431);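 note: 0% = DMSO solvent wells and 100% = doxorubicin-treated wells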
# Settings: HPDE-C7K KRASV12 cells, Alamar Blue viability, 48 h; at 10 µM; active compounds read high
row,SMILES,cytotoxicity
1,c1ccc(CSc2nnc(-c3cccs3)n2Cc2ccco2)cc1,-21.5%
2,CCOC(=O)N1CCN(Cc2nc(N)nc(Nc3ccc(Oc4ccccc4)cc3)n2)CC1,28%
3,COc1ccc(NC(=O)CSC2=C(C#N)C(c3ccco3)C3=C(CCCC3=O)N2)c(OC)c1 (centres undefined),-2.7%
4,C=CCNc1ncnc2c1ncn2C1OC(CO)C(O)C1O (centres undefined),53.6% (active)
5,COc1cccc(-c2nc(N3CCCCC3C)c3ccccc3n2)c1O (centres undefined),63.1% (active)
6,Cc1ccc2c(c1)c1ncnc(N3CCN(c4ccccc4)CC3)c1n2C,9.4%
7,COc1cccc(C(=O)N(CN2CCCC2=O)c2cccc(Cl)c2)c1,-17.4%
8,O=c1oc(-c2cc3ccccc3o2)nc2sc3c(c12)CCCC3,57.9% (active)
9,COC(=O)c1ccc(NC(=O)c2sc3nc(-c4ccccc4)cn3c2C)cc1,-6.6%
10,CCOC(=O)c1c(N)sn(-c2ccccc2)c1=S,13.3%
11,Cc1ccc(SC/C(O)=C(\C#N)c2nc3ccccc3n2C)cc1,20.5%
12,C=CCn1c(COc2cccc3ccc(C)nc23)nnc1SCC(=O)OC,6.8%
13,COc1ccc(N2C(=O)C(CC(=O)Nc3ccccc3)N(Cc3ccc4c(c3)OCO4)C2=O)cc1 (centres undefined),-9%
14,CCCc1nc2sc3c(SCC(=O)NCc4ccco4)ncnc3c2c2c1CCC2,50.3% (active)
15,CC(C)N=c1cc2n(-c3ccc(Cl)cc3)c3ccccc3nc-2cc1Nc1ccc(Cl)cc1,68.8% (active)
16,O=C(O)Cn1cnc2scc(-c3cccs3)c2c1=O,6.1%
17,CCCOC(=O)c1ccc(-c2c(C)noc2-c2ccc(OC)cc2O)o1,1.5%
18,CCCS(=O)(=O)N1CCCC(C(=O)NCCc2ccc(Cl)cc2)C1 (centres undefined),-3.4%
19,COc1ccc2[nH]c(=O)c(C(c3nnnn3C(C)(C)C)N(Cc3ccco3)CC3CCCO3)cc2c1 (centres undefined),-29.6%
20,COc1cc(-c2nnc(-c3ccc(S(=O)(=O)c4ccccc4)cc3)o2)cc(OC)c1OC,-1.1%
21,Cc1nc(C)c(-c2csc(NCc3ccco3)n2)s1,-14.9%
22,O=C1NCC2=C1C(c1ccc(Br)cc1)Nc1ccccc1N2 (centres undefined),-0.1%
23,Cn1c(NCCCN2CCOCC2)nc2c1c(=O)n(Cc1ccc(Cl)c(Cl)c1)c(=O)n2C,54.6% (active)

row,SMILES,cytotoxicity
1,CCCCn1c(NC(=O)c2ccccc2)c(C#N)c2nc3ccccc3nc21,112% (active)
2,COc1cccc(-c2cc(C(=O)N3CCN(C(c4ccccc4)c4ccccc4)CC3)no2)c1,-8.3%
3,Cc1c(C)c2cc(Cl)c(OCc3nn[nH]n3)cc2oc1=O,-12%
4,CCCCOC(=O)c1ccc(NC(C)=O)cc1,-20.2%
5,Cc1nn(Cc2ccc(Cl)cc2Cl)c(C)c1NC(=O)c1nc2n(n1)C(C(F)F)CC(C)N2 (centres undefined),9.5%
6,Cc1cccc(C)c1OCC(=O)Nc1cccc(NC(=O)c2ccco2)c1,2.8%
7,c1ccc(CN2CCN(c3ncnc4nc[nH]c34)CC2)cc1,-3.8%
8,CCN(CC)c1ccc(NC(=O)c2cccc(OC)c2)c(C)c1,55.4% (active)
9,Cc1onc(-c2ccccc2)c1C(=O)Nc1ccccc1N1CCOCC1,4.2%
10,CC(C)(O)C1=NOC(c2ccccc2)C1 (centres undefined),6.7%
11,Cc1nnc(SCC(=O)Nc2nsc(-c3ccccc3)n2)s1,11.4%
12,COC(=O)CSc1ncnc2c1sc1nc(-c3ccco3)c3c(c12)CC(C)(C)OC3,15.4%
13,CCCC(=O)c1cc(F)c(N2CCN(C(=O)OCC)CC2)cc1C,-0.7%
14,O=C(NCC(F)(F)F)Nc1nnc(C(F)(F)F)s1,12.5%
15,CCCCS(=O)(=O)c1sc2nc3c(cc2c1N)CCCC3,-4.6%
16,Cc1nc(Nc2nc(-c3ccccc3)cc(=O)[nH]2)nc2ccccc12,68.2% (active)
17,Cc1sc(NC(=O)c2ccco2)c(C(c2ccncc2)N2CCOCC2)c1C (centres undefined),-8.8%
18,CCN(CCNC(=O)C1CCCN(Cc2nc(-c3ccc(OC)cc3)oc2C)C1)c1ccccc1 (centres undefined),62.7% (active)
19,COc1ccc(OC)c(Nc2nc(-c3sc(N)nc3C)cs2)c1,37.6%
20,COc1ccc(-c2oc3ncn(CCN4CCOCC4)c(=N)c3c2-c2ccc(OC)cc2)cc1,17.3%
21,Cc1c(C(=O)OCc2ccccc2)[nH]c2c1C(=O)CC(c1ccco1)C2 (centres undefined),68.1% (active)
22,CC1CC(=O)N(Cc2ccccc2)c2ccccc2N1C=O (centres undefined),7.1%
23,O=C(O)CCC(=O)OCC1CCCO1 (centres undefined),-8.8%

row,SMILES,cytotoxicity
1,CC(=O)OCCNc1cc(N2CCN(C)CC2)c2noc3c2c1C(=O)c1ccccc1-3,16.8%
2,O=C(O)c1cccc(S(=O)(=O)Nc2ccc3oc(=O)sc3c2)c1,6.5%
3,COC(=O)C1=C(C)OC(N)=C(C#N)C1C1CCCCC1 (centres undefined),-11.1%
4,COc1ccc2c(c1)sc1nc(-c3ccccc3)cn12,53.3% (active)
5,COc1cccc2cc(C(=O)C3=C(O)C(=O)N(CCCN4CCOCC4)C3c3ccncc3)oc12 (centres undefined),3.9%
6,FC(F)(F)c1ccccc1Nc1nccs1,14.9%
7,Cc1nnc(NC(=O)C2CCN(c3cnccn3)CC2)s1,-12.6%
8,COc1cc(C2C(C#N)=C(C)NC3=C2C(=O)CC(C)(C)C3)cc(OC)c1O (centres undefined),6.8%
9,Cn1nnnc1CCOCCc1nnnn1C,14.6%
10,Oc1ccc(Nc2nc(-c3ccc(O)cc3)cs2)cc1,84.1% (active)
11,COc1ccc(C(C)=O)c2c(O)cccc12,12.2%
12,O=C(CCSc1nc(-c2ccco2)cc(C(F)(F)F)n1)NCC1CCCO1 (centres undefined),3.2%
13,CCCCn1c(SCC(=O)Nc2cc(C)on2)nc2ccccc2c1=O,-8.1%
14,CCCNC1=C(C)C(=O)CC1,15.5%
15,COc1cc(C2C3C(=O)N(c4ccccc4)C(=O)C3ON2c2ccccc2)ccc1O (centres undefined),3.7%
16,COc1ccccc1N1CC(O)=C(c2nc3ccccc3c(=O)[nH]2)C1=N,26.5%
17,COc1ccccc1NC(C)=O,-2.1%
18,OC[C@H]1O[C@@H](n2cnc3c(NC4CCCC4)ncnc32)[C@H](O)[C@@H]1O,3.7%
19,N#CC1=C(N)SC(N)=C(C#N)C1c1ccnc2ccccc12,-13.5%
20,c1ccc(-c2ccc(-c3nc(-c4ccccn4)no3)cc2)cc1,-2.8%
21,Cc1c(NC(=O)CSc2nnnn2Cc2ccccc2)c(=O)n(-c2ccccc2)n1C,-13.5%
22,Cc1cc(C)c2c(CC(=O)NCc3ccco3)coc2c1,5.6%
23,CCn1c(SCC(=O)c2ccccc2)nnc1-c1cc2cc(Br)ccc2o1,8%
